# Source: PubChem
# The list is not random: actives were taken first. Their share in the collection is about 21%.
# HCV inhibitor: HCV inhibition | AID 651820 | Potency, µM (doses to about 41.8 µM), inactives show at the highest dose activity change, negative = inhibition, actives largely listed as inhibitors | Huh7.5.1 HCVcc-Cre infection, luciferase reporter, 44 h | 340,000 compounds, 3.4% hits; note: potency is the fitted concentration of half-maximal effect; % is set by controls: 0 for no effect and ±100 for the full control effect
#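 Antiviral activity was scored by luciferase reporter output from cells infected with HCVcc-Cre (~0.5 moi) in presence of compound, 44 h infection period, cells seeded 1,000/well 4 h prior.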
# Pf growth 96h: P. falciparum growth inhibition at 96 hours | P. falciparum luciferase reporter growth, 96 h | Potency, µM (highest dose often 28.7 µM), inactives show at the top dose activity change, negative = inhibition, usual class: inhibitors | 320,000 compounds, 6.9% hits; note: potency is the fitted concentration of half-maximal effect; % is set by controls: 0 for no effect and ±100 for the full control effect
#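 Two-generation exposure (96 h) targets delayed-death phenotype. Reporter parasites carrying integrated firefly luciferase, in red cells at 2% hematocrit and 0.05% parasitemia final, kept at 37 C, 5% CO2; luminescence loss indicates inhibition.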
# CHX counter: counter-screen hit for Shiga toxin inhibitors, cycloheximide | cell reporter, cycloheximide protein synthesis inhibition counterscreen | max response, % | 300,000 compounds, 12% hits | AID 2314; in the data active = max response mostly above about 13%, no sharp cut-off; inactive = mostly below about 14%; note: read at 38.3 µM for the half of the compounds with a filed dose; 0% is about no effect
# Pf growth 48h: P. falciparum growth inhibition at 48 hours (one generation). P. falciparum luciferase growth in erythrocytes, 48 h. Potency, µM (series often up to 28.7 µM), for inactives: at the highest dose activity change, negative = inhibition, hits mostly inhibitors. 310,000 compounds, 5.9% hits. AID 504832; note: potency is the fitted concentration of half-maximal effect; % is set by controls: 0 for no effect and ±100 for the full control effect
#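 Luciferase-expressing P. falciparum in infected erythrocytes (2% hematocrit, 0.1% parasitemia final) in RPMI 1640/0.5% Albumax were exposed to compound for 48 hours at 37 C, 5% CO2; growth read as luminescence.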
# AMA1 RON2 block: disrupts binding of P. falciparum AMA1 to RON2; AlphaScreen AMA1-biotinylated RON2 peptide binding; Potency, µM (series often up to 58.2 µM), inactives show at the top dose activity change, negative = inhibition, hits mostly inhibitors; 360,000 compounds, 0.2% hits;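 note: potency is the fitted concentration of half-maximal effect; 0% = vehicle wells and -100% = peptide control; nearly all actives have a fitted effect of over 45% in size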
#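 AMA1 (3D7) with his tag at 25 nM final met compounds first, then biotinylated RON2 peptide at 25 nM; detection used donor plus acceptor beads, 10 µg/mL apiece, read by AlphaScreen after 30 min at room temperature.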
# Shiga toxin inh: blocks Shiga toxin action in Vero cells; inhibition, % at 38.7 µM; AID 2315; 290,000 compounds, 9.2% hits; Vero cells, Shiga toxin protein synthesis inhibition reporter; in the data active = inhibition mostly above about 28%, no sharp cut-off; inactive = mostly below about 43%; note: 0% is about no effect
# Active calls of the source: *; i = inactive; ? = inconclusive; nt = no result given; [ ] = remark or other dose. Unless noted, calls come from the whole dose curve; as a rule, active = well fitted curve in the direction sought with a large enough effect; inconclusive = small, poorly fitted or top-dose-only effect, or another doubt; inactive = no such curve, though single readings can be large; an effect the other way counts as inactive or inconclusive.
SMILES,HCV inhibitor,Pf growth 96h,CHX counter,Pf growth 48h,AMA1 RON2 block,Shiga toxin inh
Clc1cnc(N/N=C/c2cccs2)c(Cl)c1,-18.6%,?,35.7*,77.3%,66.3%,127.9*
CCOC(=O)C(=O)N(Nc1ccc(C)cc1)c1ccc(C)cc1,-15.4%,?,15.9*,?,4.3%,71.8*
COc1cccc(C(=O)COc2ccc(NC(=O)c3cccs3)cc2)c1,-16.6%,?,18.8*,11.7µM*,-11.8%,20.3
CCC(=O)Nc1cccc(NC(=S)NC(=O)c2ccc(Cl)cc2)c1,?,?,22.0*,114.6%,12.3%,24.0
CCCCn1c(SCC(N)=O)nnc1-c1ccco1,7.9%,0.0%,-3.2,?,13.3%,-6.1
CC(/C=C/c1ccccc1)=N/NC(=O)c1nc2nc(C)cc(C)n2n1,23.1%,57.9%,1.3,29.2%,0.3%,29.0
N#Cc1c(NCCN)nc(NCc2ccccc2)c2c1CCN(Cc1ccccc1)C2,?,70.4%,-6.8,9.28µM*,-8.3%,-11.6
COCCCn1nnnc1SCC(=O)Nc1nc2ccccc2s1,-10.8%,-25.0%,10.5,8.6%,-5.7%,-3.7
CCOP1(=O)OCC2OC(n3cnc4c(N)ncnc43)C(O)C2O1 (centres undefined),22.5%,-15.3%,0.5,-4.6%,13.4%,-6.1
COc1ccccc1CN(C)CC(=O)Nc1ccc(Cl)cc1F,1.1%,62.7%,18.3,i,63.4%,4.0
CCCc1nc2nc(C)c(NS(=O)(=O)c3ccc(C)c(C)c3)c(=O)n2[nH]1,nt,nt,nt,nt,-8.6%,nt
COc1ccc(-c2ccc(=O)n(Cc3ccccc3)n2)cc1,?,0.0%,21.1*,-13.9%,7.3%,28.2*
C[C@H](CO)N1C[C@H](C)[C@@H](CN(C)Cc2ccncc2)Oc2ccc(NC(=O)CCCCCC(=O)Nc3ccccc3N)cc2C1=O,0.5%,nt,nt,nt,6.4%,nt
Cc1ccccc1-c1csc(C(O)c2ccc(F)c(F)c2)n1 (centres undefined),nt,nt,nt,nt,18.7%,nt
COc1ccc(-n2nc3ccc(N)cc3n2)cc1Cl,?,28.9%,28.2*,57.1%,24.5%,nt
Cc1csc(SC(C)C(=O)NCc2ccc3c(c2)OCO3)n1 (centres undefined),0.2%,31.4%,10.8,16.3%,8.6%,44.3
Cc1ccc(S(=O)(=O)NCC(=O)NCC(=O)N(C)Cc2ccc3ccccc3c2)cc1C,10µM*,-15.0%,-3.0,-22.9%,0.0%,15.8
Cc1ccc(-n2ncc3c(=O)n(CC(=O)NC4CCCC4)cnc32)cc1C,11.2%,nt,-4.9,24.4%,9.1%,-14.8
CC(Sc1ccc(Cl)cc1)C(=O)NNC(=O)c1ccco1 (centres undefined),?,nt,nt,nt,64.3%,nt
C[C@H](NC(=O)[C@@H]1Cc2ccccc2CN1)C(=O)NC1CCCC1,2.4%,21.9%,-0.6,16.0%,0.0%,-3.2
CCN1C(=O)[C@H]2[C@H]3CN=C(SCc4ccc(Cl)cc4)N3[C@@](C)(C(=O)OC)[C@H]2C1=O,-15.0%[8.37 µM],nt,nt,nt,-4.6%,nt
C[C@@H](O)[C@@H]1C(=O)N2C(C(=O)O)=C([C@H]3CCCO3)S[C@H]12,nt,-24.9%,nt,-8.7%,nt,nt
Cn1c(N)c(C(=O)COC(=O)C2CCC(C(C)(C)C)CC2)c(=O)n(C)c1=O (centres undefined),8.4%,nt,-0.8,13.1µM*,3.0%,32.0
CCOC(=O)N1CCN(C(=O)c2ccc3c(c2)sc2nc(-c4ccccc4)cn23)CC1,?,173.9%,53.5*,-10.4%,-5.6%,42.5*
CCOc1ccc2nc(SCC(=O)N3CCCCCC3)c(C#N)cc2c1,7.94µM*,46.5%,8.2,?,2.6%,15.8
SMILES,HCV inhibitor,Pf growth 96h,CHX counter,Pf growth 48h,AMA1 RON2 block,Shiga toxin inh
COc1cccc(C(NC(C)=O)c2nc(-c3cccc(O)c3)cs2)c1 (centres undefined),nt,nt,nt,nt,-3.2%,nt
O=C(CSCc1ccc(Cl)cc1)c1ccco1,nt,26.6%,20.7*,2.2%,nt,73.3
O=CN/N=C/c1c(O)ccc2ccccc12,?,?,1.1,?,76.7%,8.2
COc1ccccc1CN=C1Nc2ccccc2CS1,3.6%,160.7%,29.9*,130.4%,1.0%,81.8*
CCC(Sc1nc2ccncc2[nH]1)C(=O)Nc1cc(Cl)ccc1C (centres undefined),-4.5%,?,-5.7,-6.2%,-0.9%,12.3
COc1ccc([C@H]2CC(=O)C=C(c3cccc(CO)c3)C2)cc1OC,-20.6%,?,nt,?,-2.1%,nt
COC(=O)c1sc2nc3c(cc2c1N)COC(C)(C)C3,-12.6%,21.8%,79.8*,173.4%,-0.2%,198.3*
Cc1nnsc1C(=O)NNc1ccc(C(C)C)cc1,-12.7%,152.1%,39.6*,124.9%,-4.0%,59.0*
O=C(CSc1nnc(CNC(=O)c2c(F)cccc2Cl)o1)c1ccccc1,-10.9%,9.28µM*,-3.0,-7.1%,12.1%,5.7
COc1ccc(NC(=O)/C(=C\c2cccnc2)NC(=O)c2cccs2)cc1,12.5%,25.2%,-1.2,-8.2%,-4.6%,-9.5
CCCCN(CCCC)CC(O)c1cc(Cl)cc2c1-c1ccc(Cl)cc1/C2=C/c1ccc(Cl)cc1 (centres undefined),nt,0.0213µM*,nt,0.0151µM*,nt,nt
CCCCNC(=O)c1ccc2nc(CC)c(N(CC)CCOC)n2c1,nt,nt,nt,nt,11.7%,nt
CC(=O)c1ccc(OCCOc2ccc(C#N)cc2)cc1,-11.7%,-0.8%,-2.3,62.8%,-3.4%,-6.5
Cc1ccccc1OCCCC(=O)Nc1ccc(S(=O)(=O)Nc2onc(C)c2C)cc1,1.7%,21.7%,3.1,-2.4%,-4.9%,-4.7
Clc1ccc(-c2nnc(CCc3ccccc3)o2)c(Cl)c1,1.7%,199.8%,41.5*,76.2%,153.7%,89.6*
COc1ccccc1OCC(=O)Nc1nc2c(s1)CCCC2,-4.7%,1.0%,49.0*,23.3%,-2.5%,77.6*
CC(C)CNC(=O)c1ccccc1NC(=O)CCSc1ccccc1,-14.9%,?,-1.0,14.1%,35.0%,-13.5
CCOC(=O)c1c(NC(=O)CNCC(O)CO)sc(C)c1C (centres undefined),?,?,1.7,2.6%,2.0%,-17.7
O=C(OCCc1ccccc1)c1cc(O)c(O)c(O)c1,?,-9.0%,nt,-30.9%,?,nt
COc1ccc(Cl)c2sc(N(CCN(C)C)C(=O)C3=COCCO3)nc12,9.7%,nt,nt,nt,4.2%,nt
